The nature of experiment [1]: qHTS assay to identify small molecule agonists of the sonic hedgehog signaling (Shh) pathway (AID 1259368).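 Note: NIH/3T3-derived 3T3Gli1-Luc cells carrying a stable Gli1-driven firefly luciferase reporter; series mostly up to about 92 µM; nearly all actives have a fitted effect of over 15% in size.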 The procedure, abridged: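 NIH/3T3-derived 3T3Gli1-Luc cells with stably integrated Gli1-driven firefly luciferase, 2,000 cells/well, compounds added after 4 hr. Incubated 24 hr at 37C, 5% CO2; luminescence read after 30 min with luciferase reagent at room temperature.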
Background: qHTS replaces the single test concentration by a dilution series.

Experiment [2] is described as follows: qHTS assay to identify small molecule antagonists of the sonic hedgehog signaling (Shh) pathway (AID 1259369). Note: nearly all actives have a fitted effect of over 45% in size. Note: potency is the fitted concentration of half-maximal effect. The procedure, abridged:
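NIH/3T3-derived Gli1-Luc reporter cells plated 4 h, dosed with compound, then stimulated with conditioned medium for 24 h at 37 C. Firefly luciferase luminescence read after 30 min with detection reagent at room temperature.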

The target in experiment [3] is Estrogen receptor beta (Homo sapiens) (UniProt Q92731). The experiment is described as follows: qHTS assay to identify small molecule agonists of the estrogen receptor beta (ER-beta) signaling pathway (AID 1259377; active = well fitted activation curve with a large enough effect in the signal ratio in the repeat runs, not every such curve was filed as active; the % refers to the signal ratio). The method in brief: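 Measured by fluorescence intensity from a B/G FRET beta-lactamase substrate (2 h, room temperature) in ER-beta-UAS-bla HEK293T cells treated with DMSO-dissolved compounds for 16 hr at 37C and 5% CO2.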

For experiment [4] the target is unchanged. Description: qHTS assay to identify small molecule antagonists of the estrogen receptor beta (ER-beta) signaling pathway (AID 1259378; active = well fitted inhibition curve with a large enough effect in the signal ratio in the repeat runs, not every such curve was filed as active; the % refers to the signal ratio; note: potency is the fitted concentration of half-maximal effect). The procedure, abridged:
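ER-beta-UAS-bla HEK293T (GripTite) cells in 2% charcoal-stripped FBS medium were preincubated 6 hr at 37C, dosed with compound, then stimulated with 1 nM E2 (final) for 16 hr; beta-lactamase reporter read by B/G FRET fluorescence after 2 hr substrate loading.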

Experiment [5] in a line: qHTS assay to identify small molecule agonists of the androgen receptor (AR) signaling pathway in the presence of an antagonist - cell viability counter screen (AID 1259379; active = well fitted curve in the direction sought with a large enough effect in the repeat runs; an effect the other way counts as inactive or inconclusive; note: nearly all actives have a fitted effect of over 25% in size; note: potency is the fitted concentration of half-maximal effect). The procedure, abridged: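 MDA-kb2 cells (MMTV-luciferase, AR/GR), 3,000/well, 5 h attachment, then 3.0 µM nilutamide (final) and compounds at 15 concentrations. Viability by CellTiter-Fluor fluorescence after 16 h at 37 °C, 0% CO2, in the reporter wells.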

A short description of experiment [6]: qHTS assay to identify small molecule agonists of the estrogen receptor beta (ER-beta) signaling pathway - cell viability counter screen (AID 1259380; active = well fitted curve in the direction sought with a large enough effect in the repeat runs; an effect the other way counts as inactive or inconclusive; note: nearly all actives have a fitted effect of over 30% in size; note: potency is the fitted concentration of half-maximal effect). The procedure, abridged:
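ER-beta-UAS-bla HEK293T cells in medium with 2% charcoal-stripped FBS, pre-incubated 6 hr, then treated 16 hr at 37C. Cytotoxicity read in the same wells by CellTiter-Glo luminescence after 30 min at room temperature.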

Experiment [7] can be described thus: qHTS assay to identify small molecule antagonists of the estrogen receptor beta (ER-beta) signaling pathway - cell viability counter screen (AID 1259382; active = well fitted curve in the direction sought with a large enough effect in the repeat runs; an effect the other way counts as inactive or inconclusive; note: nearly all actives have a fitted effect of over 55% in size; note: potency is the fitted concentration of half-maximal effect). The method in brief: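 ER-beta-UAS-bla HEK293T cells in 2% charcoal-stripped FBS medium, treated with compound plus 1 nM 17-beta-estradiol for 16 h at 37C. Viability read by CellTiter-Glo luminescence after 30 min at room temperature in the same wells.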

A short description of experiment [8]: qHTS assay to identify small molecule agonists or antagonists of the thyroid stimulating hormone receptor (TSHR) signaling pathway - wild type cell line counter screen (AID 1259384). The method in brief: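 Wild-type HEK293 cells were plated 18 h at 37 C/5% CO2, pin-dosed with compound plus Ro20-1724 medium, held 30 min at room temperature, then given cAMP-d2 and anti-cAMP-cryptate; fluorescence was read after 1 h. Fifteen concentrations, triplicate.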

Several values for one entry are separate records, joined by “and”; a condition that tells them apart may be missing. Identical values can stand only once. Inconclusive results are not listed. Some structures have more than one record in an assay (separate samples or runs), and their calls can disagree. Activity calls are given as the source filed them. Unless noted, calls come from the whole dose curve.

The values below come from PubChem BioAssay (Tox21).

Sequence of Estrogen receptor beta (Homo sapiens) (Q92731 whole entry, looked up): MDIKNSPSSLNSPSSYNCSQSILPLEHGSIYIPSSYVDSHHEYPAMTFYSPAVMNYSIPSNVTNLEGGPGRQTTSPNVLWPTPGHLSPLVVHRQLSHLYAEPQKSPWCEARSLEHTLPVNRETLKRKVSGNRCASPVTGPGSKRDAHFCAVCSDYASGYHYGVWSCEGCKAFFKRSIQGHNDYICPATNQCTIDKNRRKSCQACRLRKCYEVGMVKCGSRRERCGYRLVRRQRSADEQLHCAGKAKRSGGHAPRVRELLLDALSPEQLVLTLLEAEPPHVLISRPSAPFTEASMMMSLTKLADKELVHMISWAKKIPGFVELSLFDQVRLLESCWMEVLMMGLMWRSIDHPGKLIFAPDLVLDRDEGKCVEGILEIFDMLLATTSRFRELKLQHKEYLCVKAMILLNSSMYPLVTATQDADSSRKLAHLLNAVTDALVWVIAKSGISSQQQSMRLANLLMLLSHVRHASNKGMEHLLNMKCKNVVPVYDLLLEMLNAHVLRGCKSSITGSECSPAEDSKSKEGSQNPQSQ

As for `N[C@@H](Cc1c[nH]c2ccccc12)C(=O)O`, the result in experiment [1] and in experiment [3] was inactive. For the same compound, the Potency entry in experiment [2], in experiment [4], in experiment [5], in experiment [6], in experiment [7] and in experiment [8] was “inactive” throughout.

In the case of `Cc1c(N(C)C)c(=O)n(-c2ccccc2)n1C`, the outcome in experiment [1] and in experiment [3] was inactive. Moreover, the Potency result in experiment [2], in experiment [4], in experiment [5], in experiment [6], in experiment [7] and in experiment [8] was “inactive” in each case.

`CO[C@H]1C=CO[C@@]2(C)Oc3c(C)c(O)c4c(O)c(c(/C=N/N5CCN(C)CC5)c(O)c4c3C2=O)NC(=O)/C(C)=C\C=C[C@H](C)[C@H](O)[C@@H](C)[C@@H](O)[C@@H](C)[C@H](OC(C)=O)[C@@H]1C`: the outcome in experiment [1] and in experiment [3] was inactive. Further, the Potency in experiment [2] was 27.4 µM (active) and inactive; in experiment [5], 24.5 µM (active) and 27.6 µM (active) and 15 µM (active). For the same compound, the Potency result in experiment [4], in experiment [6], in experiment [7] and in experiment [8] was “inactive” each time.

On to `Cc1c(N(C)CS(=O)(=O)O)c(=O)n(-c2ccccc2)n1C`, for which the outcome in experiment [1] and in experiment [3] was inactive. Besides, the Potency result in experiment [2], in experiment [4], in experiment [5], in experiment [6], in experiment [7] and in experiment [8] was “inactive” in each case.

On to `CC(=O)OC/C=C(C)/C=C/C=C(C)/C=C/C1=C(C)CCCC1(C)C`, for which the compound was classed as inactive in experiment [1] and in experiment [3]. The figures for the Potency in experiment [2] and in experiment [4] were 24.3 µM (active) and 54.5 µM (active), respectively. For the same compound, the Potency entry in experiment [5], in experiment [6], in experiment [7] and in experiment [8] was “inactive” each time.

Regarding `C=C(C)OC(C)=O`, the compound was called inactive in experiment [1] and in experiment [3]. Also, the Potency entry in experiment [2], in experiment [4], in experiment [5], in experiment [6], in experiment [7] and in experiment [8] was “inactive” in each case.

Consider `NC(=O)NO`, for which the call in experiment [1] and in experiment [3] was inactive. Further, the Potency result in experiment [2], in experiment [4], in experiment [5], in experiment [6], in experiment [7] and in experiment [8] was “inactive” in each case.

In the case of `C[C@]12C=CC(=O)C=C1CC[C@@H]1[C@@H]2C(=O)C[C@@]2(C)[C@H]1CC[C@]2(O)C(=O)CO`, the call in experiment [1] and in experiment [3] was inactive. Besides, the Potency result in experiment [2], in experiment [4], in experiment [5], in experiment [6], in experiment [7] and in experiment [8] was “inactive” in each case.

For the compound `CCCCCCCC(=O)OCC(O)CO` (configuration not stated), the compound was called inactive in experiment [1] and in experiment [3]. Also, the Potency result in experiment [2], in experiment [4], in experiment [5], in experiment [6], in experiment [7] and in experiment [8] was “inactive” throughout.

For the compound `NC(N)=NC(N)=NCCc1ccccc1`, the result in experiment [1] and in experiment [3] was inactive. Moreover, the Potency result in experiment [2], in experiment [4], in experiment [6], in experiment [7] and in experiment [8] was “inactive” each time. Further, in experiment [5], the Potency was 48.3 µM (active) and 54.5 µM (active) and 26.6 µM (active).

As to `CC(C)(C)CC(C)(C)c1ccc(O)c(-n2nc3ccccc3n2)c1`, the compound was called inactive in experiment [1] and in experiment [3]. Further, the Potency result in experiment [2], in experiment [4], in experiment [5], in experiment [7] and in experiment [8] was “inactive” in each case. For the same compound, the Potency in experiment [6] is 27.7 µM (active).

For `COc1ccccc1NC(=O)CC(C)=O`, the compound was classed as inactive in experiment [1] and in experiment [3]. Besides, the Potency result in experiment [2], in experiment [4], in experiment [5], in experiment [6], in experiment [7] and in experiment [8] was “inactive” each time.

Turning to `O=C1CCCCCN1`, the compound was classed as inactive in experiment [1] and in experiment [3]. The Potency in experiment [2] is 1.54 µM (active) and inactive. In addition, the Potency entry in experiment [4], in experiment [5], in experiment [6], in experiment [7] and in experiment [8] was “inactive” in each case.

Consider `NC(=O)c1ccc([N+](=O)[O-])cc1Cl`, for which the outcome in experiment [1] and in experiment [3] was inactive. In addition, the Potency entry in experiment [2], in experiment [4], in experiment [5], in experiment [6], in experiment [7] and in experiment [8] was “inactive” in each case.

As to `CCn1cc(C(=O)O)c(=O)c2ccc(C)nc21`, the call in experiment [1] and in experiment [3] was inactive. In addition, the Potency entry in experiment [2], in experiment [4], in experiment [5], in experiment [6], in experiment [7] and in experiment [8] was “inactive” in each case.

As to `CCOCCO`, the result in experiment [1] and in experiment [3] was inactive. Besides, the Potency entry in experiment [2], in experiment [4], in experiment [5], in experiment [6], in experiment [7] and in experiment [8] was “inactive” in each case.

Consider `CCCCC/C(C=O)=C\c1ccccc1`, for which the compound was classed as inactive in experiment [1] and in experiment [3]. Further, the Potency result in experiment [2], in experiment [4], in experiment [5], in experiment [6], in experiment [7] and in experiment [8] was “inactive” in each case.

Consider `Oc1cccc(O)c1`, for which the outcome in experiment [1] and in experiment [3] was inactive. Moreover, the Potency entry in experiment [2], in experiment [4], in experiment [5], in experiment [6], in experiment [7] and in experiment [8] was “inactive” throughout.

Turning to `COC(=O)C1CCC(C(=O)OC)CC1` (configuration not stated), the outcome in experiment [1] and in experiment [3] was inactive. For the same compound, the Potency result in experiment [2], in experiment [4], in experiment [5], in experiment [6], in experiment [7] and in experiment [8] was “inactive” throughout.

As to `COc1ccccc1O`, the compound was classed as inactive in experiment [1] and in experiment [3]. Besides, the Potency result in experiment [2], in experiment [4], in experiment [5], in experiment [6], in experiment [7] and in experiment [8] was “inactive” in each case.

As for `C#C[C@]1(O)CC[C@H]2[C@@H]3CCC4=CC(=O)CC[C@@H]4[C@H]3CC[C@@]21CC`, in experiment [1], the result was inactive. Besides, the Potency in experiment [2] was 17.2 µM (active) and 13.7 µM (active). Besides, the Potency result in experiment [5], in experiment [6], in experiment [7] and in experiment [8] was “inactive” in each case.

On to `C#C[C@]1(O)CC[C@H]2[C@@H]3CCc4cc(O)ccc4[C@H]3CC[C@@]21C`, for which the result in experiment [1] was inactive. Besides, the Potency in experiment [2] was 1.71 µM (active) and 9.69 µM (active); in experiment [6] it was 60.7 µM (active) and 48.6 µM (active); in experiment [7], 54.1 µM (active) and inactive. The Potency result in experiment [5] and in experiment [8] was “inactive” in each case.
